Data from ChEMBL document CHEMBL3988442, “University of Dundee, Small-Polar-MMV Screening Library” (2021).
About 960 (1.5%) of roughly 66,000 compounds showed an effect of 50% or more. Many of the other results were omitted from the sample, so strong results are more common in it than they were.

Tested on: Trypanosoma brucei
Experiment: Trypanosoma brucei 72 hour study
Assay type: functional, organism-based
Set-up: scale not given: in the data most compounds retested in dose-response had high values

Cc1nc(NC2CCCCC2)cc(C2CCCNC2)n1.Cl (configuration not stated)
Percent Effect (30.3 µM, […]): 43.9%

Cc1cc(Cc2ccccc2C)cc(C2CCCNC2)n1 (configuration not stated)
Percent Effect (30.3 µM, […]): 49.51%

Cc1cc(Cc2cccc(C(F)(F)F)c2)cc(C2CCCNC2)n1 (configuration not stated)
Percent Effect (30.3 µM, […]): 99.88%

CN1CC(=O)N(c2cnn(C)c2)CC12CCN(Cc1cccs1)C2.O=C(O)C(F)(F)F.O=C(O)C(F)(F)F (configuration not stated)
Percent Effect (30 µM, 30.03 µM): -5.896%

Cc1nc(CN2C(=O)CCC23CCN(Cc2ccccn2)CC3)cs1.O=C(O)C(F)(F)F.O=C(O)C(F)(F)F
Percent Effect (30.3 µM, […]): -6.926%

COCCN1C(=O)C[C@H]2[C@H]1CCN2Cc1ccc(OC)cc1.O=C(O)C(F)(F)F
Percent Effect (30 µM, 30.03 µM): -19.5%

CC(C)CN1CCC(NC(=O)c2ccc(Cl)cc2Cl)CC1
Percent Effect (30 µM, 30.03 µM): -12.53%

Cc1ncc(CNCCO)c2cc(C(=O)c3ccc(Br)cc3)oc12.Cl
Percent Effect (30 µM, 30.03 µM): -4.371%

CCOCC1CN(CCOCc2ccccc2)Cc2c1cnn2C (configuration not stated)
Percent Effect (30.3 µM, […]): -79.88%

COCC1CN(CCc2ccc(OC)c(OC)c2)Cc2c1cnn2C (configuration not stated)
Percent Effect (30.3 µM, […]): -2.73%

CCOCC1CN(CCc2ccccc2)Cc2c1cnn2C (configuration not stated)
Percent Effect (30.3 µM, […]): 62.26%

O=C(O)C(F)(F)F.O=C1N(CC2CCCC2)CCC12CCN(c1ncc(F)cn1)CC2
Percent Effect (30.3 µM, […]): -27.57%

Fc1ccccc1Sc1ccccc1CNC1=NCCN1.I
Percent Effect (30 µM, 30.03 µM): 6.107%

Cn1cccc1C(=O)N1C[C@@H]2C[C@@H](c3nc(C4CC4)cs3)O[C@@H]2C1.O=C(O)C(F)(F)F
Percent Effect (30 µM, 30.03 µM): -16.96%

COc1ccc(-n2ccc(C(=O)NCCN3CCCCCC3)n2)cc1
Percent Effect (30.3 µM, […]): 53.03%
Percent Effect (10 mM, 10 mM as filed; unlikely as a test dose): -44.94%

CC1CCCN(CCNC(=O)c2ccn(-c3ccc(F)cc3)n2)C1 (configuration not stated)
Percent Effect (30.3 µM, […]): 63.43%
Percent Effect (10 mM, 10 mM as filed; unlikely as a test dose): 1.661%

COc1ccc(-n2ccc(C(=O)NCCN3CCC(C)CC3)n2)cc1
Percent Effect (30.3 µM, […]): 26.29%
Percent Effect (10 mM, 10 mM as filed; unlikely as a test dose): 24.76%

CC1CCCN(CCNC(=O)c2ccn(-c3cccc(F)c3)n2)C1 (configuration not stated)
Percent Effect (30.3 µM, […]): 1.994%
Percent Effect (10 mM, 10 mM as filed; unlikely as a test dose): 11.39%

CC1CCCN(CCNC(=O)c2ccn(-c3ccccc3)n2)C1 (configuration not stated)
Percent Effect (30 µM, 30.03 µM): 26.82%

COc1ccc(-n2ccc(C(=O)NCCN3CCCCC3)n2)cc1
Percent Effect (30.3 µM, […]): -2.952%
Percent Effect (10 mM, 10 mM as filed; unlikely as a test dose): -24.45%

CCCn1[nH]cc/c1=N\C(=O)CN1CCc2cnc(C(C)C)nc2C1
Percent Effect (10 µM): -28.74%

CCc1ocnc1C(=O)N1CCOC(c2nc(C)n[nH]2)C1 (configuration not stated)
Percent Effect (10 µM): -27.2%
Percent Effect (30.3 µM, […]): -13.47%

Cc1ccc(CN2Cc3nnn(C)c3C(COCc3ccccc3)C2)s1.O=C(O)C(F)(F)F (configuration not stated)
Percent Effect (30.3 µM, […]): -18.47%

Cn1cc(-c2ncc3c(c2C(=O)O)CCN(CC2CC2)C3)cn1.O=C(O)C(F)(F)F.O=C(O)C(F)(F)F
Percent Effect (30.3 µM, […]): -26.37%

COCCC1(CNC(=O)Nc2ccnc(C)c2)CCCC1
Percent Effect (30 µM, 30.03 µM): 5.014%

CN(C)c1ncc(I)c(C2CCCN2C)n1.Cl (configuration not stated)
Percent Effect (30.3 µM, […]): -5.31%

CCc1cnc(CN(C)C2CCN(CCn3cc(C#N)cn3)C2)o1 (configuration not stated)
Percent Effect (30.3 µM, […]): -0.7137%

Cl.Cn1nc(C2CCN(C(=O)Cc3ccsc3)CC2)c2cccnc21
Percent Effect (30.3 µM, […]): 16.05%

Cc1ccc(C)c(CS(=O)(=O)CC(=O)Nc2ccc(F)cc2F)c1
Percent Effect (30.3 µM, […]): 17.81%

Cc1ccc(C)c(CS(=O)(=O)CC(=O)NC(C)c2ccc(F)cc2F)c1 (configuration not stated)
Percent Effect (30.3 µM, […]): 56.23%

CCS(=O)(=O)CC(=O)NC(C)c1ccc(F)cc1F (configuration not stated)
Percent Effect (30.3 µM, […]): -61.88%

CCC[C@@H]1CN(C(=O)c2cnc3ccccc3c2)C[C@H]1NS(C)(=O)=O
Percent Effect (30.3 µM, […]): -86.77%

CCC[C@@H]1CN(C(=O)c2cc3ccccc3s2)C[C@H]1NS(C)(=O)=O
Percent Effect (30.3 µM, […]): 55.32%

CS(=O)(=O)NC1CCN(C(=O)c2cc3ccccc3s2)C1 (configuration not stated)
Percent Effect (30.3 µM, […]): -42.34%

CNc1ncc2c(n1)CN(c1cccc(OC)c1)C2=O
Percent Effect (30.3 µM, […]): 5.042%

O=C(CN1C(=O)CCC1=O)NCCc1nc(C2CC2)cc(C(F)(F)F)n1
Percent Effect (30 µM, 30.03 µM): -18.17%

Clc1ccc(C2(CNC3=NCCN3)CCCCC2)cc1.I
Percent Effect (30 µM, 30.03 µM): 18.91%

CC(C)C(C)N(Cc1ccccn1)Cc1ccco1 (configuration not stated)
Percent Effect (30 µM, 30.03 µM): -27.64%

CCc1ccc(CN(Cc2ccco2)C(C)C(C)C)nc1 (configuration not stated)
Percent Effect (30 µM, 30.03 µM): -19.36%

CC(C)C(C)N(Cc1cnc2ccccc2n1)Cc1ccco1 (configuration not stated)
Percent Effect (30 µM, 30.03 µM): 81.63%

CCc1c(C)nc(N)nc1N1CCCC(c2nc(CCOC)no2)C1 (configuration not stated)
Percent Effect (30 µM, 30.03 µM): -46.14%

C[C@@H]1CN(Cc2cccc(F)c2)C[C@]12CCN(Cc1cccnc1)C2=O.O=C(O)C(F)(F)F.O=C(O)C(F)(F)F
Percent Effect (30.3 µM, […]): -74.2%

CCc1nnc2n1CCN(Cc1ncc(-c3ccc(Cl)cc3)o1)C2
Percent Effect (30.3 µM, […]): -0.05411%

Cc1cc(C[C@@H]2CCC[C@H]2NCc2ccccc2C)on1.O=C(O)CC(O)(CC(=O)O)C(=O)O
Percent Effect (30.3 µM, […]): -2.54%

Cc1cc(C[C@@H]2CCC[C@H]2NCc2ccccc2F)on1.O=C(O)CC(O)(CC(=O)O)C(=O)O
Percent Effect (30.3 µM, […]): 34.89%

CCCOc1ccccc1CN[C@@H]1CCC[C@H]1Cc1cc(C)no1.O=C(O)CC(O)(CC(=O)O)C(=O)O
Percent Effect (30.3 µM, […]): 97.97%
